In the library only some 2.4% were active in any assay of this set; here they are far more common.
Pf Dd2 inh: inhibitors of Plasmodium falciparum Dd2 growth; P. falciparum Dd2 growth, SYBR Green, 72 h; stronger effect = lower value; activity change, % at 10 µM; 94,000 tested, 2.3% active; in the data active = activity change below about -80%
C diff HTS: inhibitors of Clostridium difficile growth; growth activity, negative = inhibition, % at 16 µg/mL (by protocol); Clostridium difficile clinical isolate growth, OD600, 24 h; stronger effect = lower value; 86,000 tested, 0.25% active;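 active = mean growth activity at or below -80% and every replicate also at or below -80%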;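 also: 0% = DMSO wells and -100% = levofloxacin 16 µg/mL wells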
The depositor's hits bear a star; x = not tested or not shown; ! = repeats disagree.

SMILES | Pf Dd2 inh | C diff HTS
C[C@@H]1CN([C@H](C)CO)C(=O)c2cccc(NC(=O)c3ccc(-c4nccs4)cc3)c2O[C@H]1CN(C)Cc1ccc(C(F)(F)F)cc1 | -91.4* | x
C[C@H]1CCCCO[C@H](CN(C)Cc2ccc(Cl)c(Cl)c2)[C@@H](C)CN([C@@H](C)CO)C(=O)c2cc(NC(=O)Nc3ccc4c(c3)OCO4)ccc2O1 | -56.4 | 3.1
Cc1ccc(S(=O)(=O)N(C)C[C@@H]2Oc3ncc(-c4ccc(F)cc4)cc3C(=O)N([C@H](C)CO)C[C@@H]2C)cc1 | -42.6 | 3.9
C[C@@H]1CN([C@@H](C)CO)C(=O)c2cc(NC(=O)c3ccncc3)ccc2O[C@H]1CN(C)Cc1ccc(Cl)c(Cl)c1 | -14.1 | -10.7
Cc1noc(C)c1S(=O)(=O)Nc1cccc2c1O[C@@H](CN(C)S(=O)(=O)c1ccccc1)[C@@H](C)CN([C@@H](C)CO)C2=O | -9.8 | -2.3
O=C(C[C@H]1CC[C@H]2[C@@H](COC[C@@H](O)CN2C(=O)Nc2cccc(Cl)c2)O1)NCCCN1CCOCC1 | -14.6 | 49.0
COc1ccc(CNC(=O)C[C@@H]2C=C[C@H](NS(=O)(=O)c3cccc(OC)c3)[C@@H](CO)O2)cc1 | x | -0.2
COc1ccc(S(=O)(=O)N[C@H]2C=C[C@H](CC(=O)NCc3ccccc3F)O[C@H]2CO)cc1 | -11.6 | 2.4
C[C@H](CO)N1C[C@H](C)[C@@H](CN(C)Cc2ccc(C(=O)Nc3ccccc3N)cc2)Oc2ccc(NC(=O)C3CCCCC3)cc2CC1=O | -84.9* | 3.7
COc1ccc(CN(C)C[C@@H]2Oc3c(NC(=O)Nc4ccc(OC)cc4)cccc3C(=O)N([C@H](C)CO)C[C@H]2C)cc1 | -0.7 | -0.6
CCN(C[C@H]1[C@H](c2ccccc2)[C@H](CO)N1C(C)=O)C(=O)NC(C)C | 13.1 | -2.6
C[C@@H]1CCCCO[C@H](CN(C)CC2CCCCC2)[C@H](C)CN([C@@H](C)CO)C(=O)c2cc(NC(=O)Nc3cccc4ccccc34)ccc2O1 | -88.1* | -1.0
C[C@@H]1CN([C@@H](C)CO)C(=O)c2cc(NC(=O)Nc3ccccc3)ccc2O[C@@H]1CN(C)Cc1ccc(C(=O)Nc2ccccc2N)cc1 | -83.5* | 0.8
COc1ccc2c3c([nH]c2c1)[C@H](CO)N(Cc1cccnc1)CC31CN(C(=O)CN(C)C)C1 | 6.8 | -10.0
COc1ccc2c3c([nH]c2c1)[C@@H](CO)N(CC1CC1)CC31CN(C(=O)c2ccccc2)C1 | -84.6* | 9.3
C[C@H](CO)N1C[C@H](C)[C@@H](CN(C)C(=O)Nc2ccccc2)Oc2ccc(NC(=O)Nc3ccc(C(F)(F)F)cc3)cc2CC1=O | -85.0* | 8.4
Cc1ccccc1-c1ccc(C2[C@H]3CNC[C@@H]2N3C(=O)Nc2ccc(C(F)(F)F)cc2)cc1 (some centres not stated) | 14.5 | -96.4*
OC[C@H]1[C@@H](c2ccc(-c3ccc(F)cc3)cc2)[C@@H]2CN(CCC(F)(F)F)CCCCN12 | -78.8 | 25.0
C[C@H](CO)N1C[C@H](C)[C@H](CN(C)CC2CCCCC2)OCCCC[C@H](C)Oc2ccc(NC(=O)Nc3cccc4ccccc34)cc2C1=O | -70.4 | -1.4
CC=Cc1ccc2n(c1=O)C[C@H]1[C@H](CO)[C@@H](C(=O)NCC)[C@@H]2N1Cc1cccc(Cl)c1 (mixture of isomers) | x | 1.9
COc1ccc(CN(C)C[C@H]2Oc3c(NC(=O)Nc4ccc(C(F)(F)F)cc4)cccc3C(=O)N([C@H](C)CO)C[C@@H]2C)cc1 | -4.0 | 2.0
OC[C@@H]1Nc2ccc(C#Cc3ccccc3)cc2[C@H]2[C@@H]1CCN2Cc1nccs1 | -40.3 | 47.5
C[C@H](CO)N1C[C@H](C)[C@@H](CN(C)C(=O)c2cc(Cl)cc(Cl)c2)OCc2ccccc2-c2c(n(C)c3ccccc23)C1=O | -36.9 | 2.6
C[C@H](CO)N1C[C@H](C)[C@H](CN(C)C(=O)Nc2cccc(F)c2)OCc2ccccc2-c2c(n(C)c3ccccc23)C1=O | -35.0 | x
COc1ccc2c3c([nH]c2c1)[C@H](CO)N(Cc1ccc(Cl)cc1)CC31CN(S(C)(=O)=O)C1 | -7.4 | -1.7
SMILES | Pf Dd2 inh | C diff HTS
COc1ccc2c3c([nH]c2c1)[C@H](CO)N(Cc1ccccc1)CC31CCN(S(=O)(=O)c2ccc(C)cc2)CC1 | -54.0 | 0.5
C[C@@H]1CCCCO[C@@H](CN(C)Cc2ccc3c(c2)OCO3)[C@H](C)CN([C@@H](C)CO)C(=O)c2cc(NS(=O)(=O)c3ccc(Cl)cc3)ccc2O1 | 1.4 | x
C[C@H]1CN([C@@H](C)CO)C(=O)c2c(c3ccccc3n2C)-c2ccccc2CO[C@H]1CN(C)Cc1ccc(Cl)c(Cl)c1 | -77.3 | 9.0
C[C@H](CO)N1C[C@H](C)[C@H](CN(C)C(=O)C2CCCCC2)Oc2ncc(C#Cc3ccccc3F)cc2C1=O | -38.4 | 2.8
C[C@@H]1CCCCO[C@H](CN(C)CC2CCCCC2)[C@H](C)CN([C@H](C)CO)C(=O)c2cc(NC(=O)Nc3cccc4ccccc34)ccc2O1 | -87.7* | 3.7
CC(=O)N1C[C@@H]2[C@H](c3ccccc31)[C@H](CO)N2S(=O)(=O)c1ccccc1 | 1.3 | -2.3
C[C@H]1CN([C@@H](C)CO)C(=O)c2cccc(NC(=O)Nc3ccc4c(c3)OCO4)c2O[C@@H]1CN(C)C | 8.9 | -5.2
COc1ccc2c3c(n(C)c2c1)[C@H](CO)N(C(=O)C1CC1)CC31CN(C(=O)Nc2cccc(F)c2)C1 | -62.6 | -3.0
C[C@@H]1CN([C@@H](C)CO)C(=O)c2cc(C#CC3CCCC3)cnc2O[C@H]1CN(C)C(=O)Cc1ccccn1 | -15.1 | -0.5
C[C@@H]1CCCCO[C@@H](CN(C)C(=O)Nc2ccc3c(c2)OCO3)[C@@H](C)CN([C@@H](C)CO)C(=O)c2cc(NC(=O)Nc3ccc(F)cc3)ccc2O1 | -82.8* | -1.0
COc1ccc2c3c([nH]c2c1)[C@H](CO)N(Cc1cccnc1)CC31CCN(C(=O)CN(C)C)CC1 | -86.0* | 1.2
COc1ccc(CN2C[C@@H](O)COC[C@H]3O[C@H](CC(=O)NCCN4CCCC4)CC[C@@H]32)cc1 | 0.1 | -7.7
C[C@H](CO)N1C[C@H](C)[C@H](CN(C)C(=O)Nc2ccc3c(c2)OCO3)OCc2ccccc2-c2c(n(C)c3ccccc23)C1=O | -84.7* | -1.9
C[C@@H]1CCCCO[C@H](CN(C)Cc2ccc(Cl)c(Cl)c2)[C@@H](C)CN([C@H](C)CO)C(=O)c2cc(NC(=O)Nc3ccc4c(c3)OCO4)ccc2O1 | 8.0 | -2.2
C[C@@H]1CN([C@H](C)CO)C(=O)c2cc(NC(=O)Nc3cccc4ccccc34)ccc2O[C@@H](C)CCCCO[C@@H]1CN(C)CC1CCCCC1 | -88.3* | -0.5
COc1ccccc1-c1ccc2c(c1)[C@@H]1[C@@H](CCN1C(=O)C1CCCCC1)[C@@H](CO)N2 | -85.0* | 0.0
CCCN(C)C[C@@H]1OCCCC[C@@H](C)Oc2ccc(NS(=O)(=O)c3ccc(F)cc3)cc2C(=O)N([C@@H](C)CO)C[C@@H]1C | -39.4 | 10.3
O=C(C[C@@H]1C[C@H]2c3cc(NC(=O)C4CCC4)ccc3O[C@H]2[C@@H](CO)O1)NCc1cc(F)ccc1F | 3.5 | -1.9
COc1ccc2c3c(n(C)c2c1)[C@@H](CO)N(Cc1ccccc1)CC31CCN(C(=O)C2CC2)CC1 | -72.0 | 1.5
